Assay outcomes (PubChem)
C diff HTS = C. difficile growth inhibitors, primary screen, HTS; Clostridium difficile clinical isolate growth, OD600, 24 h; stronger effect = lower value; growth activity, negative = inhibition, % at 16 µg/mL (by protocol); 86,000 tested, 0.25% active; AID 1259249, 2017;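 active = mean growth activity at or below -80% and every replicate also at or below -80%; inconclusive = mean at or below -80% but some replicate above -80%; inactive = mean growth activity above -80%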;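 note: 0% = DMSO wells and -100% = levofloxacin 16 µg/mL wells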
Pf Dd2 inh = P. falciparum Dd2 growth inhibitors, primary screen, SYBR Green fluorescence, single dose replicates; 72 h; stronger effect = lower value; activity change, % at 10 µM; 94,000 tested, 2.3% active; AID 1159554, 2015; in the data active = activity change below about -80%; inconclusive = no clear call, values can overlap the other calls
* = called active by the depositor; ? = inconclusive; · = no result given; ! = a repeat was not active. Shown are actives, neighbours in structure and some others; about 2.3% of the full set was active somewhere.

SMILES	C diff HTS	Pf Dd2 inh
Fc1ccccc1-c1ccc(C2[C@@H]3CN(Cc4ccccn4)C[C@H]2N3)cc1 (stereo partly specified)	-13	-4
COc1ccc(S(=O)(=O)Nc2ccc3c(c2)CC(=O)N([C@@H](C)CO)C[C@@H](C)[C@H](CN(C)S(=O)(=O)c2cn(C)cn2)O3)cc1	1	-3
C[C@@H]1CN([C@H](C)CO)C(=O)c2c(c3ccccc3n2C)-c2ccccc2CO[C@H]1CN(C)Cc1cccc(C(F)(F)F)c1	3	-84*
C[C@@H]1CN([C@H](C)CO)C(=O)Cc2cc(NS(=O)(=O)c3ccc(F)cc3)ccc2O[C@H]1CN(C)C(=O)NC1CCCCC1	1	19
C[C@@H]1CN([C@H](C)CO)S(=O)(=O)c2ccc(C#Cc3cccc(F)c3)cc2O[C@@H]1CN(C)C(=O)CN1CCOCC1	-9	-26
C[C@@H]1CN([C@@H](C)CO)C(=O)c2cc(NS(=O)(=O)c3ccc(F)cc3)ccc2O[C@@H](C)CCCCO[C@@H]1CN(C)C(=O)Nc1cccc2ccccc12	-1	-86*
Cc1ccc(S(=O)(=O)N(C)C[C@@H]2OCCCC[C@@H](C)Oc3ccc(NC(=O)C4CCCCC4)cc3C(=O)N([C@H](C)CO)C[C@@H]2C)cc1	0	-89*
CN1c2ccc(Br)cc2[C@H]2[C@H](CCN2C(=O)Nc2ccc(F)cc2)[C@H]1CO	2	-52
C[C@@H]1CN([C@@H](C)CO)C(=O)c2cc(/C=C/c3ccccc3)cnc2O[C@H]1CN(C)S(=O)(=O)c1ccccc1F	0	-48
CCCN(C)C[C@H]1OCCCC[C@@H](C)Oc2ccc(NS(=O)(=O)c3cccs3)cc2C(=O)N([C@H](C)CO)C[C@@H]1C	-2	-86*
COc1ccccc1C(=O)Nc1ccc2c(c1)C(=O)N(C)[C@@H]1CC[C@H](CC(=O)NCc3ccc(Cl)c(Cl)c3)O[C@H]1CO2	8	-10
CCS(=O)(=O)N1CC2(CN(Cc3ccc4c(c3)OCO4)[C@@H](CO)c3[nH]c4cc(OC)ccc4c32)C1	-12	-69
O=C(C[C@H]1CC[C@H]2[C@@H](COC[C@H](O)CN2C(=O)Nc2ccc(C(F)(F)F)cc2)O1)NC1Cc2ccccc2C1	-90*!	-30
C[C@H]1CN([C@@H](C)CO)S(=O)(=O)c2ccc(/C=C/c3ccccc3)cc2O[C@H]1CN(C)CC1CC1	19	-84*
COc1ccc2c3c([nH]c2c1)[C@H](CO)N(C(=O)Cc1ccccc1)CC31CN(C(=O)Cc2ccccc2)C1	1	-83*
CCCN(C)C[C@H]1OCCCC[C@@H](C)Oc2ccc(NS(=O)(=O)c3cccs3)cc2C(=O)N([C@@H](C)CO)C[C@@H]1C	-2	-90*
C[C@H]1CN([C@@H](C)CO)C(=O)Cc2cc(NS(=O)(=O)c3cn(C)cn3)ccc2O[C@@H]1CN(C)C(=O)Nc1ccc(C(F)(F)F)cc1	9	20
Cc1ccc(-c2ccc(C3[C@@H]4CN(S(=O)(=O)c5cccc(C)c5)C[C@H]3N4)cc2)cc1 (stereo partly specified)	-95*	-43
Cc1cccc(-c2ccc(C3[C@@H]4CN(Cc5cccc(F)c5)C[C@H]3N4)cc2)c1 (stereo partly specified)	-97*	15
Cc1noc(C)c1NC(=O)Nc1ccc2c(c1)CC(=O)N([C@H](C)CO)C[C@@H](C)[C@@H](CN(C)CC1CC1)O2	-4	-2
O=C(C[C@@H]1CC[C@@H]2[C@H](COC[C@@H](O)CN2C(=O)Nc2ccc(F)cc2)O1)NC1Cc2ccccc2C1	·	-9
C[C@H](CO)N1C[C@H](C)[C@@H](CN(C)Cc2ccc(Oc3ccccc3)cc2)Oc2c(NS(=O)(=O)c3ccccc3)cccc2C1=O	-9	-18
Cc1noc(C)c1NC(=O)N(C)C[C@H]1Oc2ccc(NC(=O)Cc3ccccc3)cc2C(=O)N([C@H](C)CO)C[C@H]1C	-2	6
COc1ccc2c3c([nH]c2c1)[C@@H](CO)N(C(=O)Nc1ccccc1F)CC31CCN(C(C)=O)CC1	3	-12
C[C@@H]1CCCCO[C@H](CN(C)C(=O)C2CCCCC2)[C@@H](C)CN([C@@H](C)CO)C(=O)c2cc(NC(=O)Nc3cccc4ccccc34)ccc2O1	-3	-92*
SMILES	C diff HTS	Pf Dd2 inh
CCCNC(=O)N1CCC2(CC1)CN(S(C)(=O)=O)[C@H](CO)c1c2c2ccc(OC)cc2n1C	3	-83*
O=C(Nc1cccc(F)c1)N1CCCCN2[C@H](CO)[C@H](c3ccc(-c4ccccc4F)cc3)[C@H]2C1	-29	-28
CC(C)NC(=O)N(C)C[C@@H]1OCCCC[C@@H](C)Oc2ccc(NS(=O)(=O)c3cccs3)cc2C(=O)N([C@@H](C)CO)C[C@H]1C	4	·
CCC(=O)N1CC2(CN(Cc3ccc(Cl)cc3)C2)c2c(n(C)c3cc(OC)ccc23)[C@@H]1CO	5	-65
O=C(C[C@H]1CC[C@H]2[C@@H](COC[C@@H](O)CN2C(=O)Nc2ccc(Cl)c(Cl)c2)O1)NCc1ccccc1	·	1
Cc1noc(C)c1S(=O)(=O)N(C)C[C@@H]1Oc2ccc(NC(=O)C3CCCCC3)cc2CC(=O)N([C@@H](C)CO)C[C@H]1C	-7	-19
C[C@H](CO)N1C[C@H](C)[C@@H](CN(C)Cc2ccc3c(c2)OCO3)Oc2c(NS(=O)(=O)c3ccccc3)cccc2C1=O	-21	27
COc1ccc(CN(C)C[C@H]2OCCCC[C@@H](C)Oc3ccc(NC(=O)Nc4cccc5ccccc45)cc3C(=O)N([C@@H](C)CO)C[C@@H]2C)cc1	-43	-90*
C[C@H]1CN([C@@H](C)CO)C(=O)c2cccc(NC(=O)CCCCCC(=O)Nc3ccccc3N)c2O[C@H]1CN(C)Cc1ccncc1	2	23
C[C@@H]1CN([C@@H](C)CO)C(=O)Cc2cc(NC(=O)NC3CCCCC3)ccc2O[C@H]1CN(C)C(=O)Nc1cccc2ccccc12	-14	-92*
C[C@H](CO)N1C[C@H](C)[C@H](CN(C)C(=O)Nc2ccc(F)cc2)Oc2ccc(NS(C)(=O)=O)cc2C1=O	-2	5
CCCc1cn(CC[C@@H]2CC[C@@H](NC(=O)C3CCCC3)[C@H](CO)O2)nn1	-3	8
O=C(O)C[C@@H]1C[C@H]2c3cc(NC(=O)Nc4ccccc4)ccc3O[C@H]2[C@H](CO)O1	-2	17
C[C@H](CO)N1C[C@H](C)[C@@H](CN(C)Cc2ccc(C(=O)Nc3ccccc3N)cc2)Oc2ccc(NS(=O)(=O)c3ccc(F)cc3)cc2CC1=O	-1	?
COc1ccc(CN2CC3(CN(C(=O)Cc4ccncc4)C3)c3c([nH]c4cc(OC)ccc34)[C@@H]2CO)cc1	-1	-65
